From PubChem BioAssay (NCI)
This is part of a sample that, as a whole, favours compounds with a hit. Of some 79,000 tested, about 15% had one in any assay. Unmarked numbers belong to inactive results. Calls of active or inactive are those of the source. Cut-off read from the data, not from the text of the source: active = growth inhibition above about 70%; inactive = the rest.

Experiments:
[1] = NCI Yeast Anticancer Drug Screen. Data for the rad50 strain (AID 155);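 note: 0% = growth of vehicle-only cultures of the same strain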; settings: S. cerevisiae rad50 strain growth inhibition; at 50.0 µM; active compounds read high
Summary of the method: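 DNA repair mutant yeast, compound exposure, growth read-out; inhibition is taken relative to vehicle.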

[2] = NCI Yeast Anticancer Drug Screen. Data for the mec2-1 strain (AID 157); settings: S. cerevisiae mec2-1 strain, at 50.0 µM, active compounds read high
Summary of the method: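 Readout is yeast growth inhibition, normalised to vehicle-treated controls, in the mec2-1 strain exposed to compound.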

[3] = NCI Yeast Anticancer Drug Screen. Data for the sgs1 mgt1 strain (AID 161);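 note: 0% = growth of cultures given vehicle only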; settings: S. cerevisiae sgs1 mgt1 strain, at 50.0 µM, active compounds read high
Summary of the method: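 Yeast cells carrying a defined DNA-repair defect were exposed to test compounds. Growth inhibition was measured relative to vehicle-treated controls.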

[4] = NCI Yeast Anticancer Drug Screen. Data for the cln2 rad14 strain (AID 165);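 note: 0% = growth equal to vehicle treated cultures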; settings: S. cerevisiae cln2 rad14 strain, at 50.0 µM, active compounds read high
Summary of the method: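 Relative to vehicle controls, growth inhibition of compound-treated cln2 rad14 yeast was recorded.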

[5] = NCI Yeast Anticancer Drug Screen. Data for the bub3 strain (AID 167); settings: S. cerevisiae bub3 mutant strain, at 50.0 µM, active compounds read high
Summary of the method: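 In this screen, a yeast mutant lacking normal mitotic checkpoint function is challenged with compound. Relative growth versus vehicle gives the inhibition value.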

[6] = NCI Yeast Anticancer Drug Screen. Data for the mlh1 rad18 strain (AID 175); settings: S. cerevisiae mlh1 rad18 strain growth inhibition; at 50.0 µM; active compounds read high
Summary of the method: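 Test agents were incubated with a yeast strain of defined genotype (DNA damage repair defect). Inhibition of growth was derived by comparison with vehicle-exposed cultures.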

Row | Compound | growth inhibition [1] | growth inhibition [2] | growth inhibition [3] | growth inhibition [4] | growth inhibition [5] | growth inhibition [6]
1 | CCOP(=O)(Cc1ccc(N)cc1)OCC | -23% | -34% | -21.2% | 19.9% | -23.9% | -14.2%
2 | CCOP(N)(=O)SC (stereo unspecified) | -11.1% | 8% | -11.8% | -12.8% | -7.45% | 23.6%
3 | CCC(/C=N/N=C(N)N)=N\N=C(N)N | 8.4% | -2.6% | -0.75% | -18.4% | 19.9% | -10.3%
4 | C[Si](C)(C)CN(N=O)C(N)=O | 1.55% | 3.4% | -3.45% | -25.2% | 3.95% | 9.45%
5 | CC(=O)CC(C)=O.CC(=O)CC(C)=O.CC(=O)CC(C)=O.[La] | 27.8% | 1.35% | 12.2% | 19.1% | -4.6% | 1.15%
6 | COc1ccccc1[As](=O)(O)c1ccccc1 | -6.45% | -0.85% | -1.45% | -47.6% | -11% | 5.25%
7 | N/C(N=P(c1ccccc1)(c1ccccc1)c1ccccc1)=N\[N+](=O)[O-] | 11.7% | 15.8% | 8.35% | 4.65% | 12.2% | -16.1%
8 | CC(=O)C1(O)CCC2(O)C3(O)CC=C4CC(O)CCC4(C)C3CC(OC(=O)c3ccc(O)cc3)C12C (stereo unspecified) | 8.5% | 2.85% | -12.8% | -1.7% | -1.6% | -50.4%
9 | O=S(=O)(O)c1ccc([Se][Se]c2ccc(S(=O)(=O)O)cc2)cc1 | 5.8% | -12.9% | -18.1% | -33.5% | -19.2% | -17.4%
10 | CC(=[N-])CC(C)=O.CC(=[N-])CC(C)=O.[Cu+2] | 14.9% | 14.5% | 10.8% | -18.3% | -4.4% | 8.2%
11 | CN1CCc2cc3c(cc2[C@H]1[C@@H]1OC(=O)c2c1ccc1c2OCO1)OCO3 | -11.4% | -38.5% | -26% | -0.25% | -29.1% | -41%
12 | c1ccc(CC2NC(Cc3ccccc3)N3C(Cc4ccccc4)N23)cc1 (stereo unspecified) | -2.65% | 1.9% | 0.9% | -6.25% | 9% | 3.45%
13 | CCNC(=O)Oc1c(Cl)cc(S(=O)(=O)F)cc1Cl | 43.6% | 22.8% | 32.1% | 12.5% | 16% | 26.4%
14 | [N-]=[N+]=NC12CC3CC(CC(C3)C1)C2 | -9.7% | -6% | -7.45% | -9.35% | -25.6% | -20.2%
15 | c1ccc2c(c1)c1ccccc1c1n[se]nc21 | -4.7% | -1.5% | 2.75% | -6.25% | 7.55% | 11.9%
16 | CC(C)C(Br)C(=O)O (stereo unspecified) | -6.85% | -16.6% | -21.1% | -41.5% | -9.5% | 2.1%
17 | CC1OCN2CCCCC12 (stereo unspecified) | -25.9% | -12.7% | -33.4% | -7.85% | -25.1% | -27.1%
18 | O=c1[nH]cc([N+](=O)[O-])cc1[N+](=O)[O-] | 1.5% | -16.6% | -2.25% | 22.7% | -15.6% | 0.5%
19 | C(=NCCN1CCOCC1)=NC1CCCCC1 | -22.4% | -3.25% | -10.9% | -21.1% | -58.1% | -16.1%
20 | S=C(SP(SC(=S)N1CCCCC1)SC(=S)N1CCCCC1)N1CCCCC1 | 28.9% | -31.9% | 47.5% | -10.2% | -2.2% | 39.7%
21 | Cc1cc(NC(=O)CCc2ccc(N)cc2)ccc1S(=O)(=O)F | 89.5% (active) | 94.9% (active) | 96.5% (active) | 81.8% (active) | 95% (active) | 95.2% (active)

Row | Compound | growth inhibition [1] | growth inhibition [2] | growth inhibition [3] | growth inhibition [4] | growth inhibition [5] | growth inhibition [6]
22 | CCCCCCCCCNP(=O)(OCc1ccccc1)N(CCCl)CCCl (stereo unspecified) | 55.5% | 37.2% | 40.2% | 34.8% | -0.4% | 26.4%
23 | CCC(C)(C)C(=O)Nc1cccc(OC(=O)NC)c1 | 2.1% | -9.1% | 9.85% | -3.35% | 13.2% | -16.9%
24 | COc1cc(C2c3[nH]c4ccccc4c3C[C@H]3COC(=O)N23)cc(OC)c1OC (stereo partly specified) | 62.6% | 15.3% | 57.5% | 24.4% | 54% | -10.2%
25 | CCCCCCCCCCOP(OCCCCCCCCCC)Oc1ccccc1 | 47.1% | -4.9% | 2.1% | 10.5% | 0.45% | 7.45%
26 | CS(=O)(=O)c1ccc(COP(N)(=O)N(CCCl)CCCl)cc1 (stereo unspecified) | 17.1% | -8.05% | -0.95% | 11.3% | -4.2% | 17.7%
27 | C(=NCCN=CC1CCCC[N-]1)C1CCCC[N-]1.[Cu+2].[O-][Cl+3]([O-])([O-])O (stereo unspecified) | 79.8% (active) | 71% (active) | 44.5% | 90% (active) | 69.5% | 82.7% (active)
28 | CNC(=O)Oc1cccc(N)c1 | 5.35% | -1.1% | 5.85% | 7.3% | -22.1% | -0.05%
29 | CS(=O)(=O)NC(=NCCOS(C)(=O)=O)N[N+](=O)[O-] | 9% | -8.5% | 19.4% | -6.85% | 1.9% | 11.8%
30 | CNC(=O)CCl | 5.65% | 3.4% | -0.45% | -7.15% | -0.75% | 6.4%
31 | O=C1C(=C(O)c2ccccc2)C(=O)c2ccccc21 | -3% | 1.65% | 1.65% | -0.25% | -1.8% | 12.3%
32 | CN(C)CCNC(=O)c1cc([N+](=O)[O-])cc2c1Oc1ccccc1O2 | -7.05% | -12.6% | -7.35% | 16.9% | -7.2% | -7.3%
33 | COc1cc(/C=C2\C(O)C3CCN2CC3)cc(OC)c1OC (stereo unspecified) | -9.25% | -2.15% | -5.6% | -8.65% | 9.1% | -6.8%
34 | c1ccc(NNc2ccccc2)cc1 | 8.5% | 1.7% | 0.95% | -14.1% | -6.15% | -5.65%
35 | CN=c1ssc(/N=C(\SC)N(C)C)[n+]1C | -17.7% | -10.1% | -13.8% | -65.7% | -19.4% | 3.05%
36 | O=C(O)c1cccc([As]=[As]c2cccc(C(=O)O)c2)c1 (stereo unspecified) | 8.4% | -9.35% | -8.75% | 83.2% (active) | -65.3% | 1%
37 | NP(=O)(Oc1cccc2c(OP(N)(=O)N(CCCl)CCCl)cccc12)N(CCCl)CCCl (stereo unspecified) | 6.95% | -3.65% | 8.1% | -29.7% | -3.25% | 16.9%
38 | CCN1CCOC(O)(c2cc(Cl)cc(Cl)c2Cl)C1 (stereo unspecified) | 17.4% | -11.2% | 8.9% | -24.7% | 26.1% | 14.8%
39 | CC(C)CCCC(C)CCC1C(=O)NC(=S)NC1=O (stereo unspecified) | 8.45% | 10.2% | -4.4% | 1.75% | -3.05% | 32.1%
40 | O=C(c1ccccc1)c1c(CC(O)c2ccccc2)n(C(=O)c2ccccc2)c2ccccc12 (stereo unspecified) | 10.6% | -20.1% | -14.3% | -67.2% | -22.9% | -13.9%
41 | CC1CN1P(=O)(N1CCCC1)N1CC1C (stereo unspecified) | 5.25% | 15.1% | -20.3% | 6.5% | -1.5% | 13.4%
